High-throughput results deposited in PubChem by National Center for Advancing Translational Sciences (NCATS).
PNC assembly inh – blocks assembly of the perinucleolar compartment; 3.1% of 140,000 active; PC3M PTB-GFP, PNC prevalence imaging, 16 h; active compounds read low; activity change (PNC), negative = inhibition, % at 10 µM; AID 2417;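 active = readout at or below -70, meaning at least 70% loss of cells showing the perinucleolar compartment, a nuclear body marking cancer cells; inconclusive = readout between -30 and a set limit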;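 note: plate controls were DMSO wells for no effect and camptothecin positive control wells for full effect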
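Compounds are pinned in duplicate onto adhered PC3M cells stably expressing GFP-tagged PTB and incubated 16 h at 37 C. Cells are then fixed, nuclei stained with Hoechst, and PNC-positive cells counted.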
ALOX12 inhib – 12-hLO (ALOX12) enzyme inhibition. P18054. purified 12-hLO, xylenol orange hydroperoxide absorbance. Potency, µM (series often up to 57.1 µM), without a hit: at the highest dose activity change, negative = inhibition, most hits filed as inhibitors. 0.12% of 150,000 active. AID 1452; note: potency is the fitted concentration of half-maximal effect; nearly all actives have a fitted effect of over 55% in size
Target sequence (P18054 whole entry, looked up): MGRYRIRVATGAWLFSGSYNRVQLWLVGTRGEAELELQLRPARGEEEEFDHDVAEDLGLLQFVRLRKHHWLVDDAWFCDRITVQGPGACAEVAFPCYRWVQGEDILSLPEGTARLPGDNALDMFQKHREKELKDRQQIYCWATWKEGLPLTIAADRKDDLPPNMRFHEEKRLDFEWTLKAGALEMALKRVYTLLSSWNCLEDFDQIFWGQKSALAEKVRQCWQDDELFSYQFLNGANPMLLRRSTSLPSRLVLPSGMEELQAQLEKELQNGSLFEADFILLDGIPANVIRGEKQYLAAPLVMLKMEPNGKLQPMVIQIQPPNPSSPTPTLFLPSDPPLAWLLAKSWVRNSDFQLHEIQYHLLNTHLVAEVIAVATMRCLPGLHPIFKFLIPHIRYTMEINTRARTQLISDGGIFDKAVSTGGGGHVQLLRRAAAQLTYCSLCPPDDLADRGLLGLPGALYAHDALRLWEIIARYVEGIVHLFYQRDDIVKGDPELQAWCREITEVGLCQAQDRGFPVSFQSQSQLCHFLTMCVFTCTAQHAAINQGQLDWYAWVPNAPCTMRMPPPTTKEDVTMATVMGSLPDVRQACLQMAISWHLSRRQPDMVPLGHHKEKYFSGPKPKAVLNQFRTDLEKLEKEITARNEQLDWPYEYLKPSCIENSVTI
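Hydroperoxide output read as Fe(III)-xylenol orange absorbance, 573-to-405 nm ratio, after 30 min reaction with 40 uM arachidonic acid. Enzyme: 150 nM purified human 12hLO, 15 min compound preincubation; 25 mM Hepes pH 7.0, room temperature.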
15-hLO-2 inh – 15-hLO-2 (ALOX15B) enzyme inhibition | AID 881 | purified 15hLO-2, xylenol orange hydroperoxide absorbance | O15296 | Potency, µM (titrated, usually from 57.1 µM), inactives show at the top dose activity change, negative = inhibition, most hits filed as inhibitors | 0.56% of 110,000 active; note: potency is the fitted concentration of half-maximal effect; nearly all actives have a fitted effect of over 60% in size
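Enzyme 50 nM, AA 45 uM, 25 mM Hepes pH 7.5 + 0.01% Triton X-100; cpd preinc 15 min RT, rxn 90 min RT; stop/detect with 200 uM XO + 300 uM Fe(II) in 50 mM H2SO4, 30 min; A573/A405.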
Numbers without * were called inactive; ? = inconclusive; nt = not tested or not shown; [ ] = another dose, or the depositor's remark. Most compounds without a hit are left out; they make up all but 3.2% or so of the library. Unless noted, calls come from the whole dose curve; as a rule, active = well fitted curve in the direction sought with a large enough effect; inconclusive = small, poorly fitted or top-dose-only effect, or another doubt; inactive = no such curve, though single readings can be large; an effect the other way counts as inactive or inconclusive. Unless noted, % is set by controls: 0 for no effect and ±100 for the full control effect.

SMILES	PNC assembly inh	ALOX12 inhib	15-hLO-2 inh
COC(=O)C(C(=O)Nc1ccc(OC)cc1)C1CCCCCC1 (stereo unspecified)	-81*	-7%	-11%
CCN(CC)C(=O)NC1CC2CCCC(C1)N2Cc1ccccc1 (stereo unspecified)	-92*	0%	11%
CCOC(=O)c1nn(-c2ccccc2)c2nnc(Cc3ccc(Cl)cc3)c(=O)n12	-6	1%	nt
Cc1ccc(S(=O)(=O)Nc2c(C)nn(C)c2C)cc1	?	5%	1%
Cc1cc(N2CCCC2=O)cc(C)c1CN1C(=O)c2ccccc2C1=O	28	5%	nt
O=C(COC(=O)/C=C/c1cccs1)NC(c1ccccc1)c1ccccc1	-119*	5%	nt
CC(=O)c1c(O)cc(O)cc1O	nt	-2%	2%
CN(C)Cc1ccccc1-c1ccc2ncnc(NC3CC3)c2c1	nt	4%	25%
O=c1c2c3c(sc2ncn1/N=C/c1ccccc1)CCCC3	-16	-3%	nt
CC(=O)OCC1C2CC[C@H]3C(OCc4ccc(F)cc4C(F)(F)F)OC[C@]4(C)[C@H]3C2=C(CN4C(=O)OC(C)(C)C)[C@H](C)C1COC(C)=O (stereo partly specified)	nt	-5%	3%
O=[N+]([O-])c1ccc(NNC(=S)Nc2ccccc2)cc1	7	?	4µM*
CCc1nnc(NC(=O)C(=O)NCCOC(=O)c2ccccc2Cl)s1	-109*	-6%	8%
Cc1ccccc1-n1c(C)nnc1SCC(=O)NNC(=O)c1ccccc1	?	-2%	nt
Cc1ccc(C(=O)Nc2cc(Cl)ccc2OC(=O)c2ccc(C)cc2)cc1	77	1%	-13%
CCOCCCNC(=O)C1CCN(C(=O)Nc2ccc(Cl)cc2)CC1	-22	-3%	-3%
CCN(CC)c1ccc2cc(C(=O)Nc3ccccn3)c(=O)oc2c1	?	6%	-13%
COc1ccc(C2CC(=O)C3=C(C2)Nc2ncnn2C3c2ccccc2C)cc1 (stereo unspecified)	35	-7%	15%
CN1CCC[C@@H]1c1cccnc1.O=C(O)c1ccccc1O.O=C([OH2+])c1ccccc1O.O=C([OH2+])c1ccccc1O.[Mn]	nt	3%[11.4 µM]	-1%[11.4 µM]
NC1=NC(=O)C(Cc2cc(Cl)ccc2Cl)S1 (stereo unspecified)	-5	-1%	-8%
COc1ccc(-c2c(N)nnc3c2[nH]c2ccccc23)cc1OC	13	-5%	23%
O=C(COC(=O)/C=C/c1cccs1)Nc1nc(-c2ccccc2)cs1	-14	-2%	nt
COc1cc([C@H]2c3cc4c(cc3[C@@H](O[C@H]3O[C@H]5CO[C@@H](C)O[C@H]5[C@@H](O)[C@@H]3O)[C@@H]3COC(=O)[C@H]23)OCO4)cc(OC)c1O	nt	-3%[25.6 µM]	7%[25.6 µM]
COc1cccc(C(=O)Nc2ccc(NC(C)=O)cn2)c1	-116*	2%	nt
O=C1C(CCC(O)c2ccc(F)cc2)C(c2ccc(O)cc2)N1c1ccc(F)cc1 (stereo unspecified)	nt	-8%	0%
CC(=O)c1cc(C#N)c(Oc2ccc(F)cc2)nc1C	7	2%	3%
SMILES	PNC assembly inh	ALOX12 inhib	15-hLO-2 inh
Cc1cc(C)n(/N=C/c2cccs2)c(=O)c1C#N	-98*	2%	nt
Cc1ccc(S(=O)(=O)NNC(=O)CCC(=O)Nc2ccccc2)cc1	3	8%	nt
Cc1ccc(-c2noc(CN(C(=O)Cc3ccccc3)C(C)C)n2)cc1	-81*	-4%	6%
COc1cccc(N/C(SCc2ccccc2C)=C(/C#N)C(=O)NCc2cccs2)c1	-22	-2%	nt
O=C(O)c1cc(S(=O)(=O)Nc2cccc(F)c2)ccc1Cl	nt	-4%	nt
O=C(NCCO)C(=O)NCC1OCCCN1S(=O)(=O)c1cccs1 (stereo unspecified)	-80*	-1%	nt
CCCCC1(CCCC)NC(=S)N(Nc2ccc(C)cc2)C1=O	-90*	-8%	-7%
CC(=O)c1cccc(NC(=S)NCCC2=CCCCC2)c1	-22	?	nt
CC(C)N=c1scc(-c2ccco2)n1/N=C/c1ccc(O)c(O)c1	11	?	13µM*
COc1ccc2nc(NC(=O)CSc3nc(C)cc(C)n3)sc2c1	32	2%	-5%
O=[N+]([O-])c1cc(C(F)(F)F)ccc1NCCCCNS(=O)(=O)c1ccc(Cl)cc1	69	-8%	nt
CC(C)CNC(=O)/C=C/c1cccs1	-3	-4%	nt
N#CC(C#N)=C1C=C2C=C(N3CCCCC3)CCC2CC1 (stereo unspecified)	-118*	0%	nt
Cc1ccc(NC(=O)Nc2cccs2)c(Cl)c1	?	?	-19%
CCN1CCN(C(=O)c2ccc(Sc3ccccc3Cl)c([N+](=O)[O-])c2)CC1	104	3%	nt
Cc1ccc(O)c(NC(=O)CCCC(=O)O)c1	-101*	-3%	2%
CCc1cc[n+](-c2nc([O-])sc2C=O)cc1	0	-5%	-13%
O=S(=O)(NCCc1csc(-c2cccnc2)n1)c1ccc(Cl)s1	?	4%	-5%
COc1cccc(CSc2nc3cc4c(cc3cc2C)OCCO4)c1	?	0%	nt
CCCCN(C)C1=CC2=CC(=C(C#N)C#N)CCC2CC1 (stereo unspecified)	-83*	-4%	nt
O=C(Nc1cccnc1)c1cccs1	-100*	4%	-1%
O=S(=O)(Nc1cccc(C(F)(F)F)c1)c1cccnc1	22	-1%	1%
CCCCCCC(=O)N1CCC(c2nc3c(nnn3Cc3ccccc3Cl)c(=O)[nH]2)CC1	?	-10%	-22%
CCOC(=O)C1=C(O)c2ccccc2C(=O)/C1=C\c1ccc(CC)cc1	-16	?	10µM*
N#C/C(=N\Nc1cccc2ccccc12)c1nnc2n1CCCCC2	-113*	1%	nt
SMILES	PNC assembly inh	ALOX12 inhib	15-hLO-2 inh
Cn1c(=O)c(C(=O)CSc2nnc(Nc3ccccc3)s2)c(N)n(Cc2ccccc2)c1=O	16	-6%	-4%
CCN(CC)c1cccc(OC2=NS(=O)(=O)c3ccccc32)c1	-24	2%	-10%
O[Si@](CCCN1CCCCC1)(c1ccc(F)cc1)C1CCCCC1	nt	13%	35%
CC(C)(O)c1cc(=O)sc2nc3ccccc3n12	-100*	-3%	nt
CC1CCN(S(=O)(=O)c2ccc(NC(=O)Cc3cccs3)cc2)CC1	-9	-9%	?
COCCCNCCCCSc1ccc(Cl)cc1	-27	2%	nt
CCOc1cc(CNc2ccc3c(c2)OCCO3)cc(Br)c1OCC	-83*	-16%	-10%
CN(C)S(=O)(=O)c1cc(NC(=O)COC(=O)Cc2ccc(Cl)cc2Cl)ccc1Cl	-14	-4%	nt
O=S(=O)(c1cccc(-c2nnco2)c1)N1CCCC1	-107*	-2%	-3%
C=CCn1c(=S)[nH]c2sc3c(c2c1=O)CCC3	-109*	?	nt
CN1CCN(CC(=O)Nc2ccc(Oc3ccccc3)cc2)CC1	13	4%	34%
CC1(C(=O)NCCCNc2ncc(C(F)(F)F)cc2Cl)C=CC2(CCCCC2)N1C(=O)c1ccccc1 (stereo unspecified)	nt	-5%	11%
C=CCOc1c(Cl)cc(C2NC(=O)NC(C)=C2C(=O)OC)cc1Cl (stereo unspecified)	20	-2%	-1%
CC1CCN(c2c(NCC3CCC(C(=O)Nc4ccccn4)CC3)c(=O)c2=O)CC1 (stereo unspecified)	-119*	-1%	nt
CCOC(=O)N1CCN(c2ccc(C(C)=O)cc2F)CC1	73	-1%	nt
